Data on 19 compounds can be found in PubChem BioAssay (EPA / NIEHS).

For assay [1], the target named is Estrogen receptor beta (Homo sapiens) (UniProt Q92731). The experiment in a line: OT_ER_ERbERb_1440: Odyssey Thera (OT) 24-hour HEK293T Protein-Complementation Assay for Estrogen Receptor-beta/-beta Homodimer (AID 2283380).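 Also: fluorescence gain from ER beta LBD homodimer complementation read by laser scanning cytometry; scored as signal increase over DMSO baseline for both agonists and antagonists.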 A digest of the protocol:
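Fluorescence increase, nuclear for agonists or whole-cell for antagonists, relative to DMSO vehicle, quantified by laser scanning cytometer after fixation and Draq5 staining. Readout from 24 h treatment of HEK293T cells carrying complementation-paired ER beta LBD (aa 310-547).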

Assay [2] addresses Estrogen receptor (Homo sapiens) (UniProt P03372). The experiment in a line: OT_ERa_GFPERaERE_0480: Odyssey Thera (OT) 8-hour HeLa Transcription Induction Assay for Estrogen Receptor (AID 2283381; active = hit-call score of the fitted dose curve at least 0.9, where 1 is the maximum; inactive = score below 0.9). A digest of the protocol:
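HeLa cells expressing GFP reporter under estrogen response element, imaged 8 h after dosing. GFP induction quantified by high-content fluorescence microscopy image analysis; gain of signal fitted versus DMSO.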

The target is the same in assay [3]. The experiment in a line: OT_ERa_GFPERaERE_0120: Odyssey Thera (OT) 2-hour HeLa Transcription Induction Assay for Estrogen Receptor (AID 2283382). The method, boiled down: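 HeLa cells were dosed for 2 h, then GFP reporter induction was quantified by fluorescence microscopy with high-content image analysis. Gain of signal fitted against DMSO baseline.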
Assay [4] addresses Bile acid receptor (Homo sapiens) (UniProt Q96RI1). The experiment in a line: OT_FXR_FXRSRC1_0480: Odyssey Thera (OT) 8-hour HEK293T Protein-Complementation Assay for Farnesoid X receptor/SRC-1 Co-activator (AID 2283383). The method, boiled down:
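HEK293T protein-fragment complementation assay: FXR and SRC-1 coactivator are fused to reporter fragments, and their interaction restores a fluorescent reporter. Readout was taken 8 h after dosing, with gain of signal fit relative to DMSO.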

The target is the same in assay [5]. The experiment in a line: OT_FXR_FXRSRC1_1440: Odyssey Thera (OT) 24-hour HEK293T Protein-Complementation Assay for Farnesoid X receptor/SRC-1 Co-activator (AID 2283384). The method, boiled down: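 HEK293T cells, 24 h after chemical dosing. FXR–SRC-1 coactivator interaction read as fluorescence from protein-fragment complementation of a split reporter. Gain of signal fitted against DMSO baseline.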

Assay [6] deals with Retinoic acid receptor RXR-alpha (Homo sapiens) (UniProt P19793). The experiment in a line: OT_NURR1_NURR1RXRa_0480: Odyssey Thera (OT) 8-hour HEK293T Protein Complementation Assay for Nurr1/retinoid X receptor (RXR) (AID 2283385). The method, boiled down: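 HEK293T cells expressing Nurr1 and RXRα fused to reporter fragments (protein-fragment complementation); fluorescence measured 8 h after dosing. Gain of signal fitted relative to DMSO.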
Chain of Retinoic acid receptor RXR-alpha (Homo sapiens) (P19793 whole entry, looked up, the tested form may be a part): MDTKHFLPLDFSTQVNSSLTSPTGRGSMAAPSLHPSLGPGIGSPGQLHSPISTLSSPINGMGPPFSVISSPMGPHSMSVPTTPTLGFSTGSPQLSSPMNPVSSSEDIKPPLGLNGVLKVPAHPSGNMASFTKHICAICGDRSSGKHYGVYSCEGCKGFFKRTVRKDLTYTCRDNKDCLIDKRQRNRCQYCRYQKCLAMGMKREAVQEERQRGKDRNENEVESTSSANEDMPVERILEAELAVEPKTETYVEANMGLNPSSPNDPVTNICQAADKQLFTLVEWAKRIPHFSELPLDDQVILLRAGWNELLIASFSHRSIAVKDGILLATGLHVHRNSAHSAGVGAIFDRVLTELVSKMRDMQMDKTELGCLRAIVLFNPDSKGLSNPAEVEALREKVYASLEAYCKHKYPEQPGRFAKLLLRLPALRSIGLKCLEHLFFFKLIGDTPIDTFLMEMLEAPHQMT

Assay [7] shares this target. The experiment in a line: OT_NURR1_NURR1RXRa_1440: Odyssey Thera (OT) 24-hour HEK293T Protein Complementation Assay for Nurr1/retinoid X receptor (RXR) (AID 2283386). A digest of the protocol: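 HEK293T protein-fragment complementation of Nurr1 and RXRα fused to reporter fragments; compounds 24 h. Fluorescence gain from reconstituted reporter fitted versus DMSO.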
Assay [8] deals with Agonist Androgen Response Element (ARE), AR (gene 367) (UniProt P10275). The experiment in a line: OT_AR_ARELUC_AG_1440: Odyssey Thera (OT) 24-hour CHO-K1 Luciferase Assay for Agonist Androgen Response Element (ARE) (AID 2283379). A digest of the protocol:
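Agonist mode, 24 h exposure in CHO-K1 ARE-luciferase cells; values reflect luminescence induction over vehicle.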

The target in assay [9] is Peroxisome proliferator-activated receptor gamma (Homo sapiens) (UniProt P37231). Briefly: OT_PPARg_PPARgSRC1_0480: Odyssey Thera (OT) 8-hour Protein-Complementation Assay for Peroxisome Proliferator-activated Receptor Gamma / SRC-1 Co-activator (AID 2283387).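 Also: nuclear to cytoplasmic split Venus YFP fluorescence ratio reporting PPARg SRC-1 interaction.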 A digest of the protocol:
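Split-YFP (IFP1/IFP2) PPARg/SRC-1 reporter, HEK293T, 37 °C, 5% CO2; 8 h compound; formaldehyde fix + Draq5; high-content imaging, N/C ratio, ≥350 cells/image, positive direction vs DMSO.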

The target is the same in assay [10]. The experiment in a line: OT_PPARg_PPARgSRC1_1440: Odyssey Thera (OT) 24-hour Protein-Complementation Assay for Peroxisome Proliferator-activated Receptor Gamma/ SRC-1 Co-activator (AID 2283388).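 Also: nuclear to cytoplasmic ratio of reconstituted Venus YFP fluorescence in fixed imaged cells.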 A digest of the protocol: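 Transient HEK293T, YFP fragments 1-158/159-239 (mutant IFP1/IFP2) fused to PPARg/SRC-1; 24 h dosing; fix 4% formaldehyde, Draq5; Opera imaging 488/635 nm; N/C ratio, gain vs DMSO.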

What is called AC50 is the concentration giving half of the maximal activity seen.

Inconclusive results are not listed. Active and inactive are the calls of the source. The calls were made as follows, unless noted: active = hit-call score of the fitted dose curve at least 0.9, where 1 is the maximum; inconclusive = response in the unintended direction; inactive = score below 0.9.

Chain of Peroxisome proliferator-activated receptor gamma (Homo sapiens) (P37231 whole entry, looked up): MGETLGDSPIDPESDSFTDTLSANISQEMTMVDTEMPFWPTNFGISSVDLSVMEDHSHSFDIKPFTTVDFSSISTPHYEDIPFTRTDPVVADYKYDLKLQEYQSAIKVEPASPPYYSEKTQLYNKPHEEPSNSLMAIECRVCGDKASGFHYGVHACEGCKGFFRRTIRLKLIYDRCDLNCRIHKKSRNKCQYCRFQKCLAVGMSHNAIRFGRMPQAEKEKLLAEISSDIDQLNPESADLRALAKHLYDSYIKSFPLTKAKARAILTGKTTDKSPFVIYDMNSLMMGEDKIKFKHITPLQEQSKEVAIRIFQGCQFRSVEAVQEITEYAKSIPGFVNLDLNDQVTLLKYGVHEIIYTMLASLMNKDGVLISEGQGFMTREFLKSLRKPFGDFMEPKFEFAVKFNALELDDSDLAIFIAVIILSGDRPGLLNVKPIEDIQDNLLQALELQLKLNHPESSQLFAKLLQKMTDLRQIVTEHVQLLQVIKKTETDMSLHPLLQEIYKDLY
Chain of Estrogen receptor (Homo sapiens) (P03372 whole entry, looked up): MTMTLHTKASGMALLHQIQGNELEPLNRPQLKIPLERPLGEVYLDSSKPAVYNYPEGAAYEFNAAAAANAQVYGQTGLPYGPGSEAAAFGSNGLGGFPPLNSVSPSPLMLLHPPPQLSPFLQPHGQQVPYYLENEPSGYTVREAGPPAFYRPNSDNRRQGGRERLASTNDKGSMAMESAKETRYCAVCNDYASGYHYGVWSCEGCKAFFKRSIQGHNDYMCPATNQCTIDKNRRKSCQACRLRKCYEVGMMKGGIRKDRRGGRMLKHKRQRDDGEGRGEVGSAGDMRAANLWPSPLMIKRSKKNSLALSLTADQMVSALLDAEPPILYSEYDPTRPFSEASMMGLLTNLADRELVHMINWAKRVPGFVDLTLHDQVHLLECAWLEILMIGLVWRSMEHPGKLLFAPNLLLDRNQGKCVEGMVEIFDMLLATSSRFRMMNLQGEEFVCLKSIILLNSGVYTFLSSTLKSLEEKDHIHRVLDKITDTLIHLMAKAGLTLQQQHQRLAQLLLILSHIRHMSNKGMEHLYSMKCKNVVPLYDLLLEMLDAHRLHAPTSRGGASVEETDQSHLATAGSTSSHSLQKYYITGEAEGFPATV
Chain of Agonist Androgen Response Element (ARE), AR (gene 367) (P10275 whole entry, looked up): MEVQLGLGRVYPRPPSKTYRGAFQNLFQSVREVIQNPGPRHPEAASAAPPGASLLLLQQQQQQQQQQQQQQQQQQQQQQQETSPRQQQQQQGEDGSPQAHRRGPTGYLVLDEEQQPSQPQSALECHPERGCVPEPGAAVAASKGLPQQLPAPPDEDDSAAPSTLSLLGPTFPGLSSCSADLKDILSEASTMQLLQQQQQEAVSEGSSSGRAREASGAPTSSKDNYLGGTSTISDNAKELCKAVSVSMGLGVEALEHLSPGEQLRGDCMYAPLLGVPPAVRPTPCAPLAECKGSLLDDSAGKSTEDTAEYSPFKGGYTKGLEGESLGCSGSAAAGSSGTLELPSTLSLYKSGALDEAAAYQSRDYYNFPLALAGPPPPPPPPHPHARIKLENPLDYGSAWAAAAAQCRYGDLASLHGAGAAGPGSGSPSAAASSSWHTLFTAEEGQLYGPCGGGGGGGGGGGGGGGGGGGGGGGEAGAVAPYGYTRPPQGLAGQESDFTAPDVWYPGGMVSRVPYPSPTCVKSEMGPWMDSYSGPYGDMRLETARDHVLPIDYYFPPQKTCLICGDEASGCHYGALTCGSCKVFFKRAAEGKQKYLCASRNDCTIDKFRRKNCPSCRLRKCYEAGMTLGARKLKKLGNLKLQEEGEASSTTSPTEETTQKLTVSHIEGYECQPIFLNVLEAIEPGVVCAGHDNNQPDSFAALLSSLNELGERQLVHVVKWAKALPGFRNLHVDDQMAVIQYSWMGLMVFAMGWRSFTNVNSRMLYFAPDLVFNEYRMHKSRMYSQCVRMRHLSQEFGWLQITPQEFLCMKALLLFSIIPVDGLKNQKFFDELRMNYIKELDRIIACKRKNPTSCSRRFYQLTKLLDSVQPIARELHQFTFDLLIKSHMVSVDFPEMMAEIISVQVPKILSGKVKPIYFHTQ
Chain of Bile acid receptor (Homo sapiens) (Q96RI1 whole entry, looked up, the tested form may be a part): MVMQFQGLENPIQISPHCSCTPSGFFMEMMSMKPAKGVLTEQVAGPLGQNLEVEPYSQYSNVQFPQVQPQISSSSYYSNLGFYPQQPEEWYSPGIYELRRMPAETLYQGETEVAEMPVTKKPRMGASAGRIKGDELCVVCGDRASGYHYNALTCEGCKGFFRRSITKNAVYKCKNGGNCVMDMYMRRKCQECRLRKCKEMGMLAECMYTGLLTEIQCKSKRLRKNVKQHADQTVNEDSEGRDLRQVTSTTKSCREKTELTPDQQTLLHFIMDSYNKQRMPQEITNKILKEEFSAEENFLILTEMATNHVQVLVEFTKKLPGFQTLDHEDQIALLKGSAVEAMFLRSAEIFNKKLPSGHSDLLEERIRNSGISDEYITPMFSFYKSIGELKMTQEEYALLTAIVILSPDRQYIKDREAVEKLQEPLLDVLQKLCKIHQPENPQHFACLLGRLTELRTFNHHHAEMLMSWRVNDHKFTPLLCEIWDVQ
Chain of Estrogen receptor beta (Homo sapiens) (Q92731 whole entry, looked up, the tested form may be a part): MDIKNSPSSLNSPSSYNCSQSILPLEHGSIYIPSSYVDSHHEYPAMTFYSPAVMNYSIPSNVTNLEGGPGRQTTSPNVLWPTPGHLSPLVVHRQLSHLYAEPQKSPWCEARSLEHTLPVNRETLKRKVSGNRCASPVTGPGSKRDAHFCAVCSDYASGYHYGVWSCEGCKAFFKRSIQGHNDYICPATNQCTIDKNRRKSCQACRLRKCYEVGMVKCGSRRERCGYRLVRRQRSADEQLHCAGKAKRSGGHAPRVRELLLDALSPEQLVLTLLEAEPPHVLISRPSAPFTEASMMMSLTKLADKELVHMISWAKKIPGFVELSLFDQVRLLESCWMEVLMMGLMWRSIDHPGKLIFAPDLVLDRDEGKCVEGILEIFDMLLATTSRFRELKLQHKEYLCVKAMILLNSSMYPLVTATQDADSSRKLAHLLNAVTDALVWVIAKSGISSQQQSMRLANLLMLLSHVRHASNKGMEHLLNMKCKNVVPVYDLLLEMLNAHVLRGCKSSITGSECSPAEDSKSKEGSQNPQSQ

On to `CCCCN(CCCC)CCCC`, for which the compound was classed as inactive in [1], in assay [2], in [3], in assay [4], in [5] and in assay [6]. In assay [7], the compound was classed as inactive.
Consider `Cc1ccc(C)c(C)c1`, for which the call in assay [8], in assay [2], in assay [3], in [6], in [7] and in [9] was inactive. Besides, the call in [10] was inactive.
On to `Cc1cc(NC(=O)C(=O)O)cc(C)c1Oc1ccc(O)c2c1CCC2`, for which the compound was classed as inactive in assay [8], in [2], in assay [3], in [4], in [5] and in assay [6]. In assay [7], the compound was classed as inactive.
Consider `Cc1cccc(C)c1O`, for which the call in assay [8], in [2], in assay [3], in assay [9] and in [10] was inactive.
With `Cc1cccc(Nc2cc(Cl)nc(SCC(=O)O)n2)c1C`, the compound was called inactive in assay [8], in assay [1], in assay [2], in assay [3], in assay [6] and in assay [9]. The call in [10] was inactive.
Turning to `Cc1cccc([N+](=O)[O-])c1C`, the result in [8], in [2], in assay [3], in [6], in assay [7] and in [9] was inactive. Further, the call in [10] was inactive.
With `COc1cc(C=O)ccc1O`, the AC50 in [8] is 50 µM (active). For the same compound, the call in [2], in assay [3], in assay [4], in assay [6], in [7] and in assay [9] was inactive. Also, in assay [10], the outcome was inactive.
Take `CCCCCC(=O)O`: the compound was classed as inactive in assay [8], in [2], in assay [3], in [6], in [9] and in [10].
With `CNC(=O)[C@H]1O[C@@H](n2cnc3c(NCc4cc(Cl)ccc4OCc4cc(C)no4)ncnc32)[C@H](O)[C@@H]1N`, the compound was called inactive in [8], in [2], in assay [3], in assay [4], in assay [6] and in [9]. For the same compound, the result in assay [10] was inactive.
In the case of `CC(=O)Oc1ccccc1C(=O)O`, the outcome in [8], in assay [2], in assay [3], in [6], in assay [9] and in [10] was inactive.
Take `COc1ccc(C)cc1N`: the compound was classed as inactive in assay [8], in assay [2], in [3], in assay [6], in assay [9] and in assay [10].
Consider `CCCCCCCC=O`, for which the compound was classed as inactive in [1], in assay [2], in assay [3], in [6], in [9] and in assay [10].
Consider `Cc1ccccc1Cl`, for which the result in assay [8], in assay [2], in [3], in assay [4], in assay [5] and in assay [6] was inactive. Moreover, the result in [7], in assay [9] and in assay [10] was inactive.
As to `CCOc1ccc2c(c1)C(C)=CC(C)(C)N2`, the call in assay [8], in [2], in assay [3], in assay [6], in assay [9] and in assay [10] was inactive.
Take `CN[C@H]1CC[C@@H](c2ccc(Cl)c(Cl)c2)c2ccc(S(N)(=O)=O)cc21`: the call in [8], in [3], in assay [9] and in assay [10] was inactive. Further, the AC50 in [2] was 12.3 µM (active).
For the compound `CCCCc1ccc2c(n1)[C@@H](c1ccc(OC)cc1C[C@H](C)C(=O)O)[C@H](C(=O)O)[C@H]2c1ccc2c(c1)OCO2`, the result in assay [1], in assay [2], in assay [3], in assay [4], in assay [6] and in [9] was inactive. The compound was called inactive in [10].
As for `Oc1ccc2ccccc2c1N=Nc1ccccc1`, the outcome in [1], in [2], in [3], in assay [6], in [9] and in [10] was inactive. Besides, the results for the AC50 in [4] and in assay [5] were 36.5 µM (active) and 32.9 µM (active), respectively.
Take `COc1ccc(S(=O)(=O)N2C(=O)[C@@](c3ccccc3OC)(N3C[C@H](O)C[C@H]3C(=O)N(C)C)c3cc(Cl)ccc32)c(OC)c1`: the figures for the AC50 in [8] and in [2] were 0.694 µM (active) and 86.4 µM (active), respectively. The compound was called inactive in assay [3], in assay [6], in [9] and in [10].
With `Cc1ccc(C)c(O)c1C`, the call in [8], in assay [2], in assay [3], in assay [6], in assay [7] and in assay [9] was inactive. In addition, the compound was called inactive in [10].
